Source: the supplement of paper PMC12067926
Values without a mark were called inactive.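 The calls were made as follows: active = growth AUC significantly below the DMSO wells by Dunnett test; inactive = the rest.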

Test system: Bacillus 1 (Bacillus foraminis)
Test: relative growth (AUC of 72 h growth curve relative to DMSO control, dAUC) (ratio); higher = more growth (less inhibition), active = hit call of the paper
Settings: 20 µM
Experimental: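 Environmental bacterial isolates (Iceland stream sediment and Silwood Park soil) and whole stream-sediment communities were grown in LB from a 1:100 dilution with each pesticide at 20 µM (1% DMSO). A600 was read hourly for 72 h and the area under a spline-fitted growth curve (AUC) was computed. dAUC is the mean AUC of 3 biological replicates divided by the mean AUC of the DMSO controls. Significance was tested by Dunnett's test against the DMSO control.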

**Q.** How did the relative growth turn out when `C[C@@H]1[C@@H](c2ccc(Cl)cc2)SC(=O)N1C(=O)NC1CCCCC1` was run?
**A.** 1.06

**Q.** `Cc1cc(C2CC2)nc(Nc2ccccc2)n1` was tested. Which relative growth did it give?
**A.** 0.911

**Q.** How did the relative growth turn out when `N#CCNC(=O)c1cnccc1C(F)(F)F` was run?
**A.** 1.03

**Q.** Which relative growth does the source give for `Oc1ccccc1-c1ccccc1` here?
**A.** 0.868

**Q.** `N#CC(CCc1ccc(Cl)cc1)(Cn1cncn1)c1ccccc1` (stereo not given) was tested. Which relative growth did it give?
**A.** 0.836

**Q.** For `CCCCOC(=O)[C@H](C)Oc1ccc(Oc2ccc(C#N)cc2F)cc1`, which relative growth is on record?
**A.** 1.07

**Q.** How did the relative growth turn out when `N#Cc1nn(-c2c(Cl)cc(C(F)(F)F)cc2Cl)c(N)c1[S+]([O-])C(F)(F)F` (stereo not given) was run?
**A.** 1.01

**Q.** Which relative growth does the source give for `COc1ncc(F)c2nc(S(=O)(=O)Nc3c(F)cccc3F)nn12` here?
**A.** 1.06

**Q.** For `COC(=O)NC(=S)Nc1ccccc1NC(=S)NC(=O)OC`, which relative growth is on record?
**A.** 0.942

**Q.** For `O=C1C=C(N(Cc2ccc(Cl)nc2)CC(F)F)CO1`, which relative growth is on record?
**A.** 0.945

**Q.** With `O=C(O)CNCP(=O)(O)O` as the compound, how does the relative growth read?
**A.** 1.04

**Q.** For `Fc1ccc([C@]2(Cn3cncn3)O[C@H]2c2ccccc2Cl)cc1` (racemic), which relative growth is on record?
**A.** 0.994

**Q.** For `CCc1cc(C)cc(CC)c1-c1c(OC(=O)C(C)(C)C)n2n(c1=O)CCOCC2`, which relative growth is on record?
**A.** 0.912

**Q.** Which relative growth does the source give for `CCOP(=S)(OCC)Oc1cc(C)nc(C(C)C)n1` here?
**A.** 0.963

**Q.** Which relative growth does the source give for `CC(C)N1C(=O)c2ccccc2NS1(=O)=O` here?
**A.** 1.01

**Q.** Which relative growth does the source give for `COP(=O)(OC)OC=C(Cl)Cl` here?
**A.** 0.941

**Q.** With `N#Cc1cc(Br)c(O)c(Br)c1` as the compound, how does the relative growth read?
**A.** 0.916

**Q.** How did the relative growth turn out when `CCc1nn(C)c(C(=O)NCc2ccc(Oc3ccc(C)cc3)cc2)c1Cl` was run?
**A.** 1.05

**Q.** Which relative growth does the source give for `Cc1nnc(-c2ccccc2)c(=O)n1N` here?
**A.** 0.881

**Q.** `O=C(O)c1nc(Cl)ccc1Cl` was tested. Which relative growth did it give?
**A.** 0.984

**Q.** For `CNC(=O)/C=C(\C)OP(=O)(OC)OC`, which relative growth is on record?
**A.** 0.96

**Q.** `COCc1cnc(C2=NC(C)(C(C)C)C(=O)N2)c(C(=O)O)c1` (stereo not given) was tested. Which relative growth did it give?
**A.** 0.985

**Q.** For `CC(C)(C)[C@@H](O)[C@H](Oc1ccc(Cl)cc1)n1cncn1`, which relative growth is on record?
**A.** 1.03

**Q.** Which relative growth does the source give for `O=C1c2ccccc2C(=O)N1SC(Cl)(Cl)Cl` here?
**A.** 1.12

**Q.** `CCSC(C)CC1CC(=O)C(/C(CC)=N/OC/C=C/Cl)=C(O)C1` (mixture of isomers) was tested. Which relative growth did it give?
**A.** 1.06

**Q.** For `C#CCN1C(=O)COc2cc(F)c(N3C(=O)C4=C(CCCC4)C3=O)cc21`, which relative growth is on record?
**A.** 1.14

**Q.** For `O=[N+]([O-])/N=C1\NCCN1Cc1ccc(Cl)nc1`, which relative growth is on record?
**A.** 1.06

**Q.** How did the relative growth turn out when `CS(=O)(=O)c1ccc(C(=O)C2C(=O)CCCC2=O)c([N+](=O)[O-])c1` was run?
**A.** 0.961

**Q.** Which relative growth does the source give for `CC[C@H](C)C1O[C@]2(C=C[C@@H]1C)C[C@@H]1C[C@@H](C/C=C(\C)[C@@H](O[C@H]3C[C@H](OC)[C@@H](O[C@H]4C[C@H](OC)[C@H](NC)[C@H](C)O4)[C@H](C)O3)[C@@H](C)/C=C/C=C3\CO[C@@H]4[C@H](O)C(C)=C[C@@H](C(=O)O1)[C@]34O)O2` (stereo not given in full) here?
**A.** 0.928

**Q.** `CO/N=C(/C(=O)OC)c1ccccc1CO/N=C(\C)c1cccc(C(F)(F)F)c1` was tested. Which relative growth did it give?
**A.** 0.972

**Q.** For `CC(C1CC1)C(O)(Cn1cncn1)c1ccc(Cl)cc1` (stereo not given), which relative growth is on record?
**A.** 1.09

**Q.** `CC1(C)C(C=C(Cl)Cl)C1C(=O)OCc1cccc(Oc2ccccc2)c1` (stereo not given) was tested. Which relative growth did it give?
**A.** 1.06

**Q.** With `C[N+](C)(C)CCCl` as the compound, how does the relative growth read?
**A.** 0.969

**Q.** With `CC(C)N(C)S(=O)(=O)NC(=O)c1cc(-n2c(=O)cc(C(F)(F)F)n(C)c2=O)c(F)cc1Cl` as the compound, how does the relative growth read?
**A.** 0.998

**Q.** Which relative growth does the source give for `CC1(C)[C@H](C(=O)O[C@H](C#N)c2cccc(Oc3ccccc3)c2)[C@@H]1C=C(Br)Br` here?
**A.** 1.1

**Q.** `C#CCOc1ccc(CCNC(=O)C(OCC#C)c2ccc(Cl)cc2)cc1OC` (stereo not given) was tested. Which relative growth did it give?
**A.** 1.06

**Q.** For `CC1(C)C(C(=O)OC(C#N)c2cccc(Oc3ccccc3)c2)C1(C)C` (stereo not given), which relative growth is on record?
**A.** 0.917

**Q.** `CCC(C)(C)C(=O)OC1=C(c2ccc(Cl)cc2Cl)C(=O)OC12CCCCC2` was tested. Which relative growth did it give?
**A.** 0.975

**Q.** `CSc1nnc(C(C)(C)C)c(=O)n1N` was tested. Which relative growth did it give?
**A.** 0.94

**Q.** `COP(=O)(NC(C)=O)SC` (stereo not given) was tested. Which relative growth did it give?
**A.** 1.02
